# The supplement of paper PMC8728848
# This is one part of a sample in which the strongest signals are shown more often than they occur.
# Experiments:
# Assay in all cases: glycan array binding signal (z-score within array); higher = stronger binding
# Conditions in all cases: glycan notation: IUPAC condensed, linker removed
# [1] = target: Fuc(a1-2)Gal(b1-3)GlcNAc(b1-2)Man(a1-3)[Fuc(a1-2)Gal(b1-3)GlcNAc(b1-2)Man(a1-6)]Man(b1-4)GlcNAc(b1-4)GlcNAc
# In short: (§1)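 The binding signal is a Z-score computed within each array. Data were drawn from 3228 arrays in the Consortium for Functional Glycomics database, restricted to those with a known protein sequence. Scores were averaged over arrays of the same protein sequence at different concentrations or buffers, and over linkers, and negative values can be taken as non-binding.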
# [2] = target: Fuc(a1-2)Gal(b1-4)GlcNAc6S
# In short: as §1
# [3] = target: Fuc(a1-2)Gal(b1-4)[Fuc(a1-3)]GlcNAc(b1-2)[Fuc(a1-2)Gal(b1-4)[Fuc(a1-3)]GlcNAc(b1-4)]Man(a1-3)[Fuc(a1-2)Gal(b1-4)[Fuc(a1-3)]GlcNAc(b1-2)Man(a1-6)]Man(b1-4)GlcNAc(b1-4)GlcNAc
# In short: as §1
# [4] = target: Fuc(a1-2)Gal(b1-4)[Fuc(a1-3)]GlcNAc(b1-3)Gal(b1-4)[Fuc(a1-3)]GlcNAc(b1-3)Gal(b1-4)[Fuc(a1-3)]GlcNAc
# In short: as §1
# [5] = target: Fuc(a1-2)Gal6S(b1-3)GlcNAc
# In short: as §1
# [6] = target: Fuc(a1-2)[Gal(a1-3)]Gal(b1-4)GlcNAc(b1-3)[Fuc(a1-2)[Gal(a1-3)]Gal(b1-4)GlcNAc(b1-6)]GalNAc
# In short: as §1
# [7] = target: Fuc(a1-2)[GalNAc(a1-3)]Gal(b1-4)Glc
# In short: as §1
# [8] = target: Fuc(a1-2)[GalNAc(a1-3)]Gal(b1-4)GlcNAc(b1-2)Man(a1-3)[Fuc(a1-2)[GalNAc(a1-3)]Gal(b1-4)GlcNAc(b1-2)Man(a1-6)]Man(b1-4)GlcNAc(b1-4)[Fuc(a1-6)]GlcNAc
# In short: as §1
# [9] = target: Fuc(a1-3)[Gal(b1-4)]GlcNAc(b1-2)Man(a1-3)[Fuc(a1-3)[Gal(b1-4)]GlcNAc(b1-2)Man(a1-6)]Man(b1-4)GlcNAc(b1-4)GlcNAc
# In short: as §1
# [10] = target: Fuc(a1-3)[Gal(b1-4)]GlcNAc(b1-3)Gal(b1-4)[Fuc(a1-3)]GlcNAc(b1-3)Gal(b1-4)[Fuc(a1-3)]GlcNAc
# In short: as §1
# [11] = target: Fuc(a1-3)[Gal(b1-4)]GlcNAc(b1-3)GalNAc
# In short: as §1
# Gal(a1-3)Gal = target: Gal(a1-3)Gal
# In short: as §1
# [12] = target: Gal(b1-3)GalNAc(a1-3)[Fuc(a1-2)]Gal(b1-4)Glc
# In short: as §1
# Gal(b1-3)GlcNAc = target: Gal(b1-3)GlcNAc
# In short: as §1
# [13] = target: Gal(b1-3)GlcNAc(a1-3)Gal(b1-4)GlcNAc
# In short: as §1
# [14] = target: Gal(b1-3)GlcNAc(b1-3)Gal(b1-4)GlcNAc(b1-2)[Gal(b1-3)GlcNAc(b1-3)Gal(b1-4)GlcNAc(b1-6)]Man(a1-6)[Gal(b1-3)GlcNAc(b1-3)Gal(b1-4)GlcNAc(b1-2)Man(a1-3)]Man(b1-4)GlcNAc(b1-4)[Fuc(a1-6)]GlcNAc
# In short: as §1
# [15] = target: Gal(b1-4)GlcNAc(b1-3)Gal(b1-4)GlcNAc(b1-3)Gal(b1-4)GlcNAc(b1-2)Man(a1-3)[Gal(b1-4)GlcNAc(b1-3)Gal(b1-4)GlcNAc(b1-3)Gal(b1-4)GlcNAc(b1-2)Man(a1-6)]Man(b1-4)GlcNAc(b1-4)[Fuc(a1-6)]GlcNAc
# In short: as §1
# [16] = target: Gal(b1-4)GlcNAc(b1-3)Gal(b1-4)GlcNAc(b1-3)Gal(b1-4)GlcNAc(b1-3)Gal(b1-4)GlcNAc(b1-3)Gal(b1-4)GlcNAc(b1-2)[Gal(b1-4)GlcNAc(b1-3)Gal(b1-4)GlcNAc(b1-3)Gal(b1-4)GlcNAc(b1-3)Gal(b1-4)GlcNAc(b1-3)Gal(b1-4)GlcNAc(b1-6)]Man(a1-6)[Gal(b1-4)GlcNAc(b1-3)Gal(b1-4)GlcNAc(b1-3)Gal(b1-4)GlcNAc(b1-3)Gal(b1-4)GlcNAc(b1-3)Gal(b1-4)GlcNAc(b1-2)Man(a1-3)]Man(b1-4)GlcNAc(b1-4)[Fuc(a1-6)]GlcNAc
# In short: as §1
# [17] = target: Gal(b1-4)GlcNAc(b1-3)Gal(b1-4)GlcNAc(b1-3)Gal(b1-4)GlcNAc(b1-3)Gal(b1-4)GlcNAc(b1-3)Gal(b1-4)GlcNAc(b1-3)Gal(b1-4)GlcNAc(b1-2)Man(a1-3)[Gal(b1-4)GlcNAc(b1-3)Gal(b1-4)GlcNAc(b1-3)Gal(b1-4)GlcNAc(b1-3)Gal(b1-4)GlcNAc(b1-3)Gal(b1-4)GlcNAc(b1-3)Gal(b1-4)GlcNAc(b1-2)Man(a1-6)]Man(b1-4)GlcNAc(b1-4)GlcNAc
# In short: as §1
# [18] = target: Gal(b1-4)GlcNAc(b1-3)Gal(b1-4)[Fuc(a1-3)]GlcNAc(b1-3)Gal(b1-4)[Fuc(a1-3)]GlcNAc
# In short: as §1
# Gal(b1-6)Gal = target: Gal(b1-6)Gal
# In short: as §1
# Gal3S(b1-4)GlcNAc = target: Gal3S(b1-4)GlcNAc
# In short: as §1
# Gal3S6S(b1-4)GlcNAc = target: Gal3S6S(b1-4)GlcNAc
# In short: as §1
# Gal6S(b1-4)Glc = target: Gal6S(b1-4)Glc
# In short: as §1
# GalNAc(b1-3)GalNAc = target: GalNAc(b1-3)GalNAc
# In short: as §1
# GalNAc(b1-3)GlcNAc = target: GalNAc(b1-3)GlcNAc
# In short: as §1
# GalNAc(b1-4)Gal(b1-4)Glc = target: GalNAc(b1-4)Gal(b1-4)Glc
# In short: as §1
# GalNAc(b1-4)GlcNAc = target: GalNAc(b1-4)GlcNAc
# In short: as §1
# GalNAc(b1-4)GlcNAc6S = target: GalNAc(b1-4)GlcNAc6S
# In short: as §1
binder,measurement,setting,value
"CBP21 (Serratia marcescens), O83009 (protein) MNKTSRTLLSLGLLSAAMFGVSQQANAHGYVESPASRAYQCKLQLNTQCGSVQYEPQSVEGLKGFPQAGPADGHIASADKSTFFELDQQTPTRWNKLNLKTGPNSFTWKLTARHSTTSWRYFITKPNWDASQPLTRASFDLTPFCQFNDGGAIPAAQVTHQCNIPADRSGSHVILAVWDIADTANAFYQAIDVNLSK",glycan array binding signal (z-score),[1],4.3
same,glycan array binding signal (z-score),[2],-1.02
same,glycan array binding signal (z-score),[3],3.02
same,glycan array binding signal (z-score),[4],2.95
same,glycan array binding signal (z-score),[5],-0.19
same,glycan array binding signal (z-score),[6],2.99
same,glycan array binding signal (z-score),[7],-0.513
same,glycan array binding signal (z-score),[8],-0.038
same,glycan array binding signal (z-score),[9],-0.009
same,glycan array binding signal (z-score),[10],-1.15
same,glycan array binding signal (z-score),[11],0.402
same,glycan array binding signal (z-score),Gal(a1-3)Gal,-0.172
same,glycan array binding signal (z-score),[12],-0.45
same,glycan array binding signal (z-score),Gal(b1-3)GlcNAc,-0.226
same,glycan array binding signal (z-score),[13],0.425
same,glycan array binding signal (z-score),[14],3.27
same,glycan array binding signal (z-score),[15],2.68
same,glycan array binding signal (z-score),[16],2.67
same,glycan array binding signal (z-score),[17],1.21
same,glycan array binding signal (z-score),[18],-0.565
same,glycan array binding signal (z-score),Gal(b1-6)Gal,-0.589
same,glycan array binding signal (z-score),Gal3S(b1-4)GlcNAc,1.21
same,glycan array binding signal (z-score),Gal3S6S(b1-4)GlcNAc,0.23
same,glycan array binding signal (z-score),Gal6S(b1-4)Glc,-0.3
same,glycan array binding signal (z-score),GalNAc(b1-3)GalNAc,-0.453
same,glycan array binding signal (z-score),GalNAc(b1-3)GlcNAc,-0.162
same,glycan array binding signal (z-score),GalNAc(b1-4)Gal(b1-4)Glc,1.03
same,glycan array binding signal (z-score),GalNAc(b1-4)GlcNAc,0.482
same,glycan array binding signal (z-score),GalNAc(b1-4)GlcNAc6S,0.16
